Consider 63 molecules from PubChem BioAssay AID504329 (Southern Research Specialized Biocontainment Screening …, 2011).

In all, about 340,000 compounds went through this assay and about 1,000 (0.29%) were called active. Rule as the data show it: inconclusive = inhibition above about 27% without an active follow-up result; inactive = below that. Not all results are given here. Results with a measured potency or affinity are listed apart.

This assay can be described thus: H1N1 influenza NS1A inhibitors, functional cell based assay (AID 504329). Particulars: percent inhibition, at 12.5 µM, hits give high values.
For `CC(C)=CC(=O)Nc1nnc(-c2ccccc2C)s1`, the inhibition is -8.76% (inactive).

Take `O=C(CNCc1ccc(Cl)cc1)N1CCc2ccccc2C1`: the inhibition was -2.57% (inactive).

`O=C(CNCc1cccc(Cl)c1)N1CCc2ccccc2C1`: the inhibition was -4.83% (inactive).

Consider `Cc1ccnc(Nc2nc3ccccc3o2)n1`, for which the inhibition was -3.68% (inactive).

`C/C(=N\Nc1nc2ccccc2s1)c1cccs1`: the inhibition was -10% (inactive).

As to `COc1cc(/C=N/Nc2nc3ccccc3o2)cc(OC)c1O`, the inhibition is 1.3% (inactive).

As to `CN(C)c1ccc(/C=N/Nc2nc3ccccc3o2)cc1`, the inhibition was -0.4% (inactive).

In the case of `CC(=NNc1nc2ccccc2s1)c1ccncn1`, the inhibition was 6.3% (inactive).

As to `Oc1ccccc1/C=N/Nc1nc2ccccc2o1`, the inhibition was 12% (inactive).

In the case of `CCCN1CCC(N(C)CCc2ccc(OC)c(OC)c2)CC1`, the inhibition is -5.4% (inactive).

Regarding `CCOC(=O)C1=C(C)N(C[C@@H]2CC[C@@H](Cc3ccc(-c4ccccc4)cc3)O2)C(=O)NC1c1ccc(Cl)cc1` (stereo partly drawn), the inhibition is -4.34% (inactive).

As for `Cc1cccc(C)c1NC(=O)COC(=O)COc1ccc2c(C)cc(=O)oc2c1`, the inhibition is 10.5% (inactive).

For the molecule `COc1ccccc1-n1nnnc1SCC(=O)NCC1CCCO1` (stereo not drawn), the inhibition is -3.64% (inactive).

Consider `Cc1cccc(NC(=S)N(CCCN2CCOCC2)Cc2cn(C)c3ccccc23)c1`, for which the inhibition is 4.41% (inactive).

`Cc1ccc2c(c1)-c1c(ssc1=S)C(C)(C)N2C(=O)CN1C(=O)c2ccccc2C1=O`: the inhibition is 28.5% (inactive).

For `CC1(C)c2ssc(=S)c2-c2ccccc2N1C(=O)c1ccco1`, the inhibition is 2.72% (inactive).

Take `CCOc1ccc2c(c1)-c1c(ssc1=S)C(C)(C)N2C(=O)CSC1=NCCS1`: the inhibition was 20% (inactive).

For `Cc1cc2c(cc1C)N(C(=O)CSC1=NCCS1)C(C)(C)c1ssc(=S)c1-2`, the inhibition was 14.7% (inactive).

Take `CCOC(=O)c1c(NC(=O)c2ccc(N3C(=O)[C@@H]4[C@H](C3=O)[C@H]3C=C[C@@H]4C3)cc2)sc2c1CCCC2`: the inhibition is -7.09% (inactive).

In the case of `CC(C)C(=O)Nc1ccc(NC(=S)NC(=O)c2ccccc2F)cc1`, the inhibition was 1.28% (inactive).

For `O=S(=O)(NCCc1cn2ccccc2n1)c1ccc2c(c1)CCCC2`, the inhibition is 25.4% (inactive).

As for `S=C(CN1CCCC1=S)NCCc1ccccc1`, the inhibition was -5.27% (inactive).

Consider `Cc1[nH]c2ccccc2c1CCNS(=O)(=O)c1ccc(S(N)(=O)=O)cc1`, for which the inhibition was 23.3% (inactive).

Turning to `CN(Cc1ccc(Cl)c(Cl)c1)C(=O)c1ccccc1SCC(=O)N1CCCC1`, the inhibition was -4.06% (inactive).

As to `CN(C)Cc1c(C(=O)N/N=C/c2ccncc2)nnn1-c1nonc1N`, the inhibition is 6.41% (inactive).

Regarding `Cc1ccc(S(=O)(=O)N2[C@@H](c3cccc(C)c3)C(C(=O)O)=C[C@H]2CC2CCCC2)cc1`, the inhibition is 8.82% (inactive).

Turning to `Cc1ccc(-n2nnnc2SCC(=O)Nc2ccccc2N2CCCCC2)cc1C`, the inhibition is -1.34% (inactive).

As to `Cc1cc(C)nc(NC(N)=NCCc2ccccc2)n1`, the inhibition was -1.52% (inactive).

As to `CCCCSCCCNC(=O)C1CCC(CNS(=O)(=O)c2ccccc2)CC1` (stereo not drawn), the inhibition is -20% (inactive).

`COc1cc(NC2c3ccccc3C(=O)N2Cc2ccc3c(c2)OCO3)cc(OC)c1` (stereo not drawn): the inhibition was -1.58% (inactive).

On to `COc1ccc(NC2c3ccccc3C(=O)N2Cc2ccc3c(c2)OCO3)cc1` (stereo not drawn), for which the inhibition was 5.36% (inactive).

Regarding `O=C(NCCN1CCCCC1)Nc1ccc(Br)cc1`, the inhibition was -24.7% (inactive).

`O=[N+]([O-])c1cc(F)c(N2CCCCC2)cc1N1CCOCC1`: the inhibition is 10.6% (inactive).

With `N#Cc1cc(N2CCCCC2)c([N+](=O)[O-])cc1C#N`, the inhibition was 9.08% (inactive).

Turning to `O=C(CSc1n[nH]c(=O)[nH]c1=O)Nc1ccccc1C(=O)c1ccccc1`, the inhibition is -9.72% (inactive).

For the molecule `O=C(O)CCCCC1SCC2NC(=O)NC21` (stereo not drawn), the inhibition was 22.1% (inactive).

As to `Cc1ccc(NC(=O)CCC(=O)Nc2ccc(C)cc2)cc1`, the inhibition is 4.02% (inactive).

On to `CCCCC(=O)Nc1ccc(F)c(Cl)c1`, for which the inhibition was 0.54% (inactive).

Consider `CCc1cccc(NC(=O)CCSCCC(=O)Nc2cccc(CC)c2)c1`, for which the inhibition is 14.8% (inactive).

In the case of `CCc1cccc(NC(=O)CCCN2C(=O)NC(C)(C)C2=O)c1`, the inhibition was -6.41% (inactive).

With `COC(=O)CCCCC1SCC2NC(=O)NC21` (stereo not drawn), the inhibition was 1.31% (inactive).

On to `Cc1cccc(C)c1NC(=O)CCCCCC1NC(=O)NC1C` (stereo not drawn), for which the inhibition was 24.2% (inactive).

With `CCC(=O)Nc1ccc(F)c(Cl)c1`, the inhibition is -2.47% (inactive).

As for `COc1ccc(C(C(=O)NC2CCCC2)N(CCN(C)C)C(=O)c2snc(C(N)=O)c2N)cc1` (stereo not drawn), the inhibition is -6.89% (inactive).

As for `O=C(Cc1ncc(C(F)(F)F)cc1Cl)NC1CC1`, the inhibition is -2.28% (inactive).

On to `O=C(Cc1cccc(C(F)(F)F)c1)N1CCN(CC(=O)N2CCCC2)CC1`, for which the inhibition was -1.65% (inactive).

For the molecule `CCCNC(=O)CN(c1cccc(F)c1)S(C)(=O)=O`, the inhibition was -3.24% (inactive).

For `COC(CNC(=O)CN1CCN(Cc2ccccc2F)C1=O)OC`, the inhibition was -6.42% (inactive).

As to `COc1ccc(NC(=O)CN2CCN(CC(=O)Nc3ccc(F)cc3)CC2)c(OC)c1`, the inhibition was -6.91% (inactive).

In the case of `O=C(COC(=O)c1ccc(O)cc1)NCC1COc2ccccc2O1` (stereo not drawn), the inhibition was -6.24% (inactive).

For the molecule `Cc1nn(CC(=O)NC(=O)c2ccccc2)c(C)c1[N+](=O)[O-]`, the inhibition was -12.3% (inactive).

Regarding `COc1ccc(CC(=O)OC2CCCN(C)C2)cc1` (stereo not drawn), the inhibition is 2.07% (inactive).

Turning to `CC1NC(=O)NC1CCCCC(=O)O` (stereo not drawn), the inhibition is 8.09% (inactive).

In the case of `Cc1c(F)cccc1NC(=O)CCC(=O)O`, the inhibition is 22.1% (inactive).

On to `O=C(CCCCC(=O)Nc1ccc(F)cc1)Nc1ccc(F)cc1`, for which the inhibition is -8.93% (inactive).

With `O=C(CCCCCN1C(=O)c2ccccc2C1=O)Nc1ccc(F)cc1`, the inhibition is 15.1% (inactive).

Regarding `Cc1c(F)cccc1NC(=O)CSCC(=O)Nc1ccccc1`, the inhibition is -20.1% (inactive).

As to `CCCCCC1NC(=O)NC1CCCCCC(=O)O` (stereo not drawn), the inhibition was 0.19% (inactive).

As to `COc1ccc(NC(=S)NCCc2ccc(S(N)(=O)=O)cc2)c(OC)c1`, the inhibition was 0.63% (inactive).

`Cc1ccc(C)c(OCCn2cc(/C=C(\C#N)C(=O)NCC3CCCO3)c3ccccc32)c1` (stereo not drawn): the inhibition was 5.75% (inactive).

As for `O=C(COC(=O)Cc1ccc(Cl)cc1)Nc1ccc(OC(F)F)cc1`, the inhibition was -4.03% (inactive).

In the case of `COc1cc(CN2C(=S)NC(C)(C)CC2(C)O)cc(OC)c1` (stereo not drawn), the inhibition is -3.29% (inactive).

As to `Cc1cc(C)n(Cc2ccc(C(=O)Nc3cccc(Br)c3)o2)n1`, the inhibition was 26.6% (inactive).

The term inhibition denotes the relative decrease from the control value, in per cent.
